Screens as filed in PubChem BioAssay.
The list is not random: actives were taken first. Their share in the collection is about 1.5%.
RTF Ca sens act = cardiac RTF calcium sensitization; P19429+P45379; IANBD-labeled TnC RTF fluorescence at EC20 calcium; 0% EC20 calcium, 100% full calcium; activation, % at 7.2 µM; 0.24% of 340,000 active;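 active = activation above the mean over all tested compounds plus 3 SD, cut at about 30% in these data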;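 also: rise in fluorescence read as greater calcium sensitivity of cardiac thin filaments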
CRFBP-R2 agonist = CRF-BP/CRF-R2 complex agonism; 0.46% of 350,000 active; activation, % at 13.2 µM; HEK293 CRF-R2/CRF-BP, calcium dye fluorescence (FLIPR); percent of saturating CRF peptide response; AID 588473;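 active = activation of at least 50%, plus an integration ratio under a set limit after plate pattern correction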
RTF Ca sens inh = cardiac RTF calcium desensitization | P19429+P45379 | IANBD-labeled cardiac RTF, Ca2+ fluorescence | inhibition, % at 7.15 µM | 0.12% of 340,000 active;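 active = inhibition above the mean inhibition of all tested compounds plus 3 SD, cut at about 17% in these data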;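 also: assay run at fixed EC70 calcium of 1.6 mM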
IDE inh = cellular human IDE inhibition; 0.41% of 320,000 active; P14735; HEK cells, FAbetaB cleavage, fluorescence polarization; inhibition, % at 5.59 µM; AID 434962;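 active = percent inhibition above the average of all tested compounds plus 3 SD, set per screening campaign, cut at about 16% in these data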;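 also: IDE supplied by intact live HEK cells; FP after avidin binding of uncleaved biotin substrate so inhibition keeps polarization high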
Target sequence (P14735 whole entry, looked up): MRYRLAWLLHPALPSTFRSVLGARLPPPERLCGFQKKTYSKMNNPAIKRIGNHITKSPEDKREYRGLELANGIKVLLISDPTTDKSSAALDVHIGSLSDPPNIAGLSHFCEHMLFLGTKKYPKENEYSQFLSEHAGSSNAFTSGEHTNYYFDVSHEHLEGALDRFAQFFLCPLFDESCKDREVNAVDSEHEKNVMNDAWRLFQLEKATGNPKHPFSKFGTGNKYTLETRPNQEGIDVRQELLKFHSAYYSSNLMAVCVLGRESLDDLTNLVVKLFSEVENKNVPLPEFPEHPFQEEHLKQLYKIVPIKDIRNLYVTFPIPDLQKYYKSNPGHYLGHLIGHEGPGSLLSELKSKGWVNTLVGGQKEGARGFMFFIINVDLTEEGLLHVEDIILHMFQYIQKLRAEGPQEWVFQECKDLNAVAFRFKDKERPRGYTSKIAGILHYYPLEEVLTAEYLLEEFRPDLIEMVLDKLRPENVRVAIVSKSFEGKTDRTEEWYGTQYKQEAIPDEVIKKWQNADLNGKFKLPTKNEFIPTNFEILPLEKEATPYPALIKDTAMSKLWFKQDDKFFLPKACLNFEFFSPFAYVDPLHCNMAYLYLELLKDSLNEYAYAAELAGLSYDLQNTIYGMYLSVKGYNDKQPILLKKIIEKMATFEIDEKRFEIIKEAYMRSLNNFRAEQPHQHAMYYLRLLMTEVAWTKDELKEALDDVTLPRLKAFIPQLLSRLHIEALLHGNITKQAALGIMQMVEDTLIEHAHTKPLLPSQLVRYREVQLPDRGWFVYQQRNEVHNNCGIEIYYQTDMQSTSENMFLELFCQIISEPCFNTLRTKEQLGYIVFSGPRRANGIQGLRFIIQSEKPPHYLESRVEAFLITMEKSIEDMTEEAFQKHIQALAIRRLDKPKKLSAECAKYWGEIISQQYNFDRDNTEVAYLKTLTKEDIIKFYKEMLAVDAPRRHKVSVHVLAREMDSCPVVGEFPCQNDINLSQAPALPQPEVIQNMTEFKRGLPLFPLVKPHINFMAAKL
IDE cell activ = IDE (human) activation, cell-based; P14735; 0.073% of 340,000 active; activation, % at 5.96 µM; HEK cells, FAbeta-B cleavage, fluorescence polarization; 0% vehicle, 100% cell-free pure enzyme wells;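 active = activation above the mean of all tested compounds plus 3 SD, set per screening campaign, cut at about 17% in these data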
CRFBP-R2 block = antagonists of CRF-binding protein/CRF-R2 receptor complex | HEK293 CRF-R2/CRF-BP, CRF-induced calcium fluorescence | inhibition, % at 11.8 µM | 0.59% of 350,000 active;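 active = inhibition of the ligand-induced calcium signal above about 50% at the single tested concentration, limit read from the data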
Large screens that a line does not name were inactive.

N#C/C(=C\c1ccc([N+](=O)[O-])o1)c1nc2ccccc2[nH]1	CRFBP-R2 agonist 66 (no result: RTF Ca sens act, RTF Ca sens inh, IDE cell activ)
CCOc1ccc(C(=O)NNC(=O)CCNC(=O)c2ccc(Br)cc2)cc1OC	none
CCOc1ccc(C(=O)NNC(=O)CCNC(=O)c2ccco2)cc1OC	CRFBP-R2 block 97
COc1ccc(C)cc1S(=O)(=O)N(CC(=O)N1CCCC1)c1ccccc1	none
Cc1cc(C)nc(NS(=O)(=O)c2ccc(NC(=O)c3cc(=O)c4ccccc4o3)cc2)n1	none
N=c1c(S(=O)(=O)c2ccccc2)cc2c(=O)n3ccccc3nc2n1Cc1ccco1	CRFBP-R2 agonist 89
CC(=O)c1cc2c(cc1NC(=O)CN1Cc3ccccc3C1=O)OCO2	none
CC[n+]1ccc(/C=C/c2ccc(N(C)C)cc2)c2ccccc21	none (no result: IDE inh)
O=C(CCSCc1ccc(Cl)cc1)NCc1cccs1	RTF Ca sens inh 18
Cn1cccc1/C=N/NC(=O)CSc1nc2ccccc2[nH]1	none (no result: RTF Ca sens act, RTF Ca sens inh, IDE cell activ)
CCc1ccc(-c2cc(C)no2)cc1S(=O)(=O)N1CCN(c2ccc(F)cc2)CC1	none
COc1ccc(C)cc1NC(=O)CNC(=O)[C@@H]1Cc2ccccc2CN1	none
CCOC(=O)N1CCN(C(=O)CSc2nnc(CNC(=O)c3ccccc3F)o2)CC1	CRFBP-R2 block 56.9
CC(C)c1ccc2[nH]c3nc(SCC(=O)N4CCOCC4)nnc3c2c1	none
Cc1ccc(C)c2c3c([nH]c12)-c1nonc1CC3	none
Cc1sc(NC(=O)c2sc3nc4c(C)cccc4cc3c2N)c(C#N)c1C	CRFBP-R2 agonist 88
O=C(Nc1ncc([N+](=O)[O-])s1)c1cccc([N+](=O)[O-])c1	CRFBP-R2 agonist 65.9, CRFBP-R2 block 69.6
CCC1(C)N=C(N)Nc2nc3cc(C)c(C)cc3n21 (stereo unspecified)	none
CCOc1ccccc1OCCCC(=O)N(CC)CC(=O)Nc1ccc(NC(C)=O)cc1	none
C#Cc1ccc([C@@H]2C=C(C(=O)O)O[C@H](OCc3ccc(CO)cc3)C2)cc1	none
COc1cc(NC(=S)NCCC(c2ccccc2)c2ccccc2)c(OC)cc1Cl	CRFBP-R2 block 64.7
CC(=O)O[C@@H](C[C@@H](C)C1=C2C[C@H](O)C3[C@@]4(C)CCC(=O)C(C)(C)C4CC[C@]3(C)[C@@]2(C)CC1)[C@H]1OC1(C)C (stereo partly specified)	none (no result: IDE inh)
CC(=O)c1cccc(S(=O)(=O)NCCC(=O)O)c1	none
Cc1nc(N)[nH]c(=O)c1CCCNc1ccc([N+](=O)[O-])cc1	none (no result: IDE inh)
COc1ccc(S(=O)(=O)N2CCC(Cc3ccccc3)CC2)cc1NC(C)=O	none
Cc1nnc(SCC(=O)NNC(=O)c2ccc(F)cc2)n1Cc1ccccc1	none
COc1ccccc1N1CCN(S(=O)(=O)c2ccc3nc(-c4ccccc4)[nH]c3c2)CC1	IDE inh 32
Cc1ccc(S(=O)(=O)/N=C2\C=C(Nc3cccc(C(=O)O)c3)C(=O)c3ccccc32)c(C)c1	CRFBP-R2 block 66
CC(C)c1ccc(/C=C/C(=O)NC(=S)NN2CCOCC2)cc1	none (no result: IDE inh)
CC(=O)NC(Cc1cccc(F)c1)C(=O)NC1CCN(c2ncccc2[N+](=O)[O-])CC1 (stereo unspecified)	none
CCc1ccc(C2C(C(=O)O)c3ccccc3C(=O)N2C)cc1 (stereo unspecified)	none
Cc1ccc2[nH]c3c(Cl)ncnc3c2c1	none (no result: RTF Ca sens act, RTF Ca sens inh, IDE cell activ)
CCN(CC)c1ccc2cc(C(=O)NNC(=O)c3ccc(S(=O)(=O)N4CCCCC4)cc3)c(=O)oc2c1	CRFBP-R2 agonist 266.2
Cc1ccccc1NC(=O)Cc1nc(COC(=O)CSc2ccc(F)cc2)cs1	none (no result: RTF Ca sens act, RTF Ca sens inh, IDE inh, IDE cell activ)
O=[n+]1c2c(n([O-])c3cc(F)c(N4CCCC4)cc31)CCC2	RTF Ca sens act 52.7
O=S(=O)(c1ccc2nc(-c3ccccc3)[nH]c2c1)N1CCN(c2cccc(Cl)c2)CC1	none
O=[n+]1c2c(n([O-])c3cc(F)c(N4CCCC4)cc31)CCCC2	RTF Ca sens act 79.1, CRFBP-R2 agonist 55.2
O=C1N=C(N2CCN(c3cccc4ccccc34)CC2)S/C1=C/c1cccs1	none
C[C@]12CCC(O)CC1CCC1C2CC[C@]2(C)C(c3cc(C(F)(F)F)n[nH]3)CCC12 (stereo partly specified)	CRFBP-R2 agonist 54
C=CCCC(=O)N1CCC(n2nccc2NC(=O)c2ccc(OC)cc2)CC1	CRFBP-R2 block 66
COc1cc2c3nnc(-c4ccc(F)cc4)c-3cn(Cc3cccc(F)c3)c2cc1OC	RTF Ca sens act 49
CC1CCCC(NC(=O)CCNC(=O)c2ccccc2Cl)C1C (stereo unspecified)	none
COc1cccc(-c2cc(C(=O)NC3CCCC3)c3ccccc3n2)c1	none (no result: RTF Ca sens act, RTF Ca sens inh, IDE cell activ)
CN1C(=CC=C2C=C(I)C(=O)C(I)=C2)C(C)(C)c2ccccc21	RTF Ca sens act 92 (no result: IDE inh)
COc1ccc(NC(=O)C(Sc2ccccc2)c2ccccc2)c(OC)c1 (stereo unspecified)	CRFBP-R2 block 51.1
CC1CCCC(C)N1C(=O)COC(=O)c1cccs1 (stereo unspecified)	CRFBP-R2 block 62
O=C1c2ccccc2-c2onc3ccc(Oc4ccccc4)c1c23	RTF Ca sens act 31.1
COc1cc2c3nnc(-c4ccc(F)cc4)c-3cn(Cc3ccc(C)cc3)c2cc1OC	RTF Ca sens act 41
CC(OC(=O)c1c2c(nc3ccccc13)/C(=C\c1ccc3c(c1)OCO3)CCC2)C(=O)Nc1ccc(S(N)(=O)=O)cc1 (stereo unspecified)	RTF Ca sens act 115, CRFBP-R2 agonist 314, IDE cell activ 26 (no result: IDE inh)
N#C/C(=N/Nc1ccc([N+](=O)[O-])cc1)C(=N)N1CCCCC1	none (no result: IDE inh)
Cc1cc(C)nc(SCCCNCc2ccc(Br)cc2)n1	RTF Ca sens act 31.8
O=C(CCC1CCCC1)c1c(O)c2ccccc2oc1=O	CRFBP-R2 agonist 89, CRFBP-R2 block 66
CC(=O)NC1=NC(=O)/C(=C/c2cn(C(C)=O)nc2-c2ccccc2)S1	IDE inh 19.6
Cc1nc2ccccc2n2c(O)c(CC(=O)O)cc12	RTF Ca sens act 125, CRFBP-R2 agonist 89
Cc1ccc(-c2noc(-c3ccno3)n2)cc1	none
Cc1c(N2C(=O)C3C4C=CC(C5CC45)C3C2=O)c(=O)n(-c2ccccc2)n1C (stereo unspecified)	CRFBP-R2 block 115
CCN(CC)c1ccc2cc(S(=O)(=O)c3ccc(C)cc3)c(=O)oc2c1	RTF Ca sens act 53.1, CRFBP-R2 agonist 147.1
CCCC1(CCC)NC(=O)N(CC(=O)Nc2ccc(Cl)c(S(=O)(=O)N3CCOCC3)c2)C1=O	CRFBP-R2 block 69
COc1cc2c3nnc(-c4ccc(F)cc4)c-3cn(Cc3cccc(C)c3)c2cc1OC	none
CC12CCC(C(=O)N(c3ccccn3)c3ccccn3)(OC1=O)C2(C)C (stereo unspecified)	none
